Reference: PubChem BioAssay (Tox21)
Where “and” joins values, the source holds several entries; their conditions need not be identical. Equal values may be shown once. Records with an inconclusive call do not appear. Some compounds were tested as several samples or in several runs, with calls that do not always agree. Calls of active or inactive are those of the source. Unless noted, calls follow the shape of the dose curve; as a rule, active = well fitted curve in the direction sought with a large enough effect in the repeat runs; inconclusive = weak or mixed curves; inactive = no such curve, though single readings can be large; an effect the other way counts as inactive or inconclusive.

Key:
[1] = qHTS assay to identify small molecule antagonists of the estrogen related receptor (ERR) signaling pathway from Tox21 library - cell viability counter screen (AID 1224834); also: nearly all actives have a fitted effect of over 30% in size
Method in brief: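 In this quantitative HTS format, ERR cells receive compounds in DMSO and are incubated for 17.5 h at 37 C. Live-cell protease activity is then detected with CellTiter-Fluor.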

[2] = biological target: Luciferin 4-monooxygenase (Photinus pyralis) (UniProt P08659); assay: qHTS assay to identify small molecule inhibitors of firefly luciferase (AID 1224835); also: nearly all actives have a fitted effect of over 25% in size; also: potency is read from the fitted curve at half-maximal effect
Method in brief: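 Inhibition of purified Photinus luciferase is measured by luminescence. Substrate levels (D-luciferin, ATP) sit at their KM values. Each compound is tested in a concentration series.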

[3] = qHTS assay to identify small molecule agonists of the constitutive androstane receptor (CAR) signaling pathway - cell viability counter screen (AID 1224836); also: nearly all actives have a fitted effect of over 45% in size
Method in brief: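 HepG2 cells stably carrying hCAR and a CYP2B6-2.2kb reporter were plated 4 h, then given compounds at 15 concentrations plus PK11195 (final 0.75 uM). After 23 h at 37 C, viability was read by CellTiter-Fluor fluorescence.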

[4] = qHTS assay to identify small molecule antagonists of the constitutive androstane receptor (CAR) signaling pathway - cell viability counter screen (AID 1224837); also: nearly all actives have a fitted effect of over 45% in size
Method in brief: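 In quantitative HTS format, compounds at 15 concentrations were applied to HepG2 cells double-transfected with hCAR and CYP2B6-2.2kb under 50 nM CITCO stimulation; live-cell protease activity was read after 23 hr via CellTiter-Fluor.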

[5] = biological target: Thyrotropin receptor (Homo sapiens) (UniProt P16473); assay: qHTS assay to identify small molecule agonists of the thyroid stimulating hormone receptor (TSHR) signaling pathway (AID 1224843; calls by dose curve; also: nearly all actives have a fitted effect of over 45% in size; also: potency is read from the fitted curve at half-maximal effect)
Method in brief: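 Agonist activity read as cAMP rise via d2/cryptate HTRF competition, 1 h room-temperature detection, in HEK293 cells expressing TSHR. Fifteen-point titrations, each run in triplicate, with a 30 min room-temperature incubation beforehand.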

[6] = qHTS assay to identify small molecule agonists of the hypoxia (HIF-1) signaling pathway (AID 1224846; active = well fitted activation curve with a large enough effect in the signal ratio in the repeat runs, not every such curve was filed as active; the % refers to the signal ratio)
Method in brief: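 In ME-180 cells bearing an HRE-bla construct, 17 h treatment with DMSO-dissolved compounds at 37C was followed by CCF4-AM loading to quantify reporter induction.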

[7] = qHTS assay to identify small molecule agonists of H2AX - cell viability counter screen (AID 1224847; calls by dose curve; also: nearly all actives have a fitted effect of over 30% in size; also: potency is read from the fitted curve at half-maximal effect)
Method in brief: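 Wild-type CHO-K1 cells (10% FBS medium) were plated overnight at 37C, exposed to compounds at 15 concentrations for 3 hr at 37C (0.76% DMSO final), and viability was read as CellTiter-Glo luminescence after 30 min at room temperature.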

[8] = qHTS RealTime-Glo MT Cell Viability Assay in HepG2 cells - 24 hour (AID 1224867); also: nearly all actives have a fitted effect of over 50% in size
Method in brief: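 qHTS, HepG2, 600 cells/well, RealTime-Glo (NanoLuc + prosubstrate) added with cells; 5 h preincubation; DMSO compound addition; 37 C; luminescence at 0/8/16/24/32/40 h.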

[9] = qHTS RealTime-Glo MT Cell Viability Assay in HEK293 cells - 32 hour (AID 1224868); also: top concentration of the series differs between compounds; nearly all actives have a fitted effect of over 50% in size
Method in brief: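 Assay medium contained NanoLuc luciferase plus cell-permeant prosubstrate, added with HEK293 cells at 600 cells/well. After 5 h at 37 C/5% CO2 compounds were added; plates stayed at 37 C for 40 h with serial luminescence reads.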

[10] = A CellTox Green Cytotoxicity Assay to monitor cytotoxicity in HEK293 cells - 0 hour (AID 1224869); also: nearly all actives have a fitted effect of over 50% in size
Method in brief: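 Homogeneous no-lysis format: HEK293 cell suspension mixed with CellTox Green reagent, seeded, incubated 5 h at 37 C/5% CO2, then dosed by pintool with compound in DMSO.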

[11] = biological target: Nuclear receptor subfamily 1 group I member 3 (Homo sapiens) (UniProt Q14994); assay: qHTS assay to identify small molecule antagonists of the constitutive androstane receptor (CAR) signaling pathway (AID 1224838); also: nearly all actives have a fitted effect of over 40% in size
Method in brief: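 CITCO-stimulated (50 nM final) HepG2 cells stably transfected with hCAR and CYP2B6-2.2kb luciferase were exposed to compounds at 15 concentrations for 24 h at 37 C/5% CO2. A luciferase reagent was added and luminescence recorded after 30 min.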

[12] = qHTS assay to identify small molecule agonists of the hypoxia (HIF-1) signaling pathway - cell viability counter screen (AID 1224844; calls by dose curve; also: nearly all actives have a fitted effect of over 50% in size)
Method in brief: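 Same wells as the HIF-1 reporter screen; ME-180 cells carrying HRE-bla, 17 hr treatment at 37C; CellTiter-Glo luminescence read after 30 min at room temperature.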

[13] = qHTS assay to identify small molecule agonists of H2AX (AID 1224845; active = well fitted activation curve with a large enough effect in the signal ratio in the repeat runs, not every such curve was filed as active; the % refers to the signal ratio)
Method in brief: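 Phospho-H2AX Ser139 measured by HTRF (ex 320 nm; em 665 and 620 nm) after 24 hr antibody incubation. Compounds, 15 concentrations, 0.76% DMSO, were applied to CHO-K1 cells for 3hr at 37C before lysis.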

[14] = biological target: Nuclear receptor subfamily 1 group I member 3 (Homo sapiens) (UniProt Q14994); assay: qHTS assay to identify small molecule agonists of the constitutive androstane receptor (CAR) signaling pathway (AID 1224839); also: nearly all actives have a fitted effect of over 15% in size; also: potency is read from the fitted curve at half-maximal effect;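 as to activation: HepG2 cells stably carrying human CAR and a CYP2B6 luciferase reporter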
Method in brief: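 HepG2 cells stably expressing hCAR and a CYP2B6-2.2kb luciferase reporter were treated with compounds at 15 concentrations plus 0.75 uM PK11195 (final) for 24 h at 37 C; luminescence was read after ONE-Glo addition.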

[15] = qHTS assay to identify small molecule antagonists of the estrogen related receptor signaling pathway with the pleiotropic PPARgamma coactivator (PGC) from Tox21 10K library (AID 1224841; call rule not given here; also: potency is read from the fitted curve at half-maximal effect)
Method in brief: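 In the PGC/ERR line, DMSO solutions of test chemicals are pin-delivered to 2,000 cells/well six hours after dispensing. Following eighteen hours' incubation, One-Glo reagent is added and luminescence recorded.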

[16] = qHTS assay to identify small molecule agonists of the estrogen related receptor signaling pathway with the pleiotropic PPARgamma coactivator (PGC) from Tox21 10K library (AID 1224842); also: nearly all actives have a fitted effect of over 15% in size
Method in brief: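 Luminescence from One-Glo (30 min, room temperature) measured after PGC/ERR cells had 18 h at 37 C with pinned compound (23 nL in DMSO). Cells had been seeded at 2,000 per well and pre-incubated 6 h.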

[17] = qHTS assay to identify small molecule antagonists of the estrogen related receptor (ERR) signaling pathway from Tox21 library (AID 1224848); also: nearly all actives have a fitted effect of over 50% in size; also: potency is read from the fitted curve at half-maximal effect
Method in brief: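 Luciferase luminescence (ONE-Glo, 30 min room temperature) was the read-out. Cells of the NTP-supplied ERR line, 2,000 per well, were given 6 h at 37 C before compound addition in DMSO and 18 h exposure at 37 C.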

[18] = qHTS assay to identify small molecule agonists of the estrogen related receptor (ERR) signaling pathway from Tox21 library (AID 1224849; calls by dose curve; also: nearly all actives have a fitted effect of over 15% in size); conditions: ERR reporter cell line, ONE-Glo luciferase, 18 h
Method in brief: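 Reporter cells (ERR, NTP source) treated with Tox21 10K compounds 18 h, 37 C. Readout: ONE-Glo luminescence, 30 min RT.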

[19] = qHTS assay to identify small molecule antagonists of the estrogen related receptor signaling pathway with the pleiotropic PPARgamma coactivator (PGC) from Tox21 10K library - cell viability counter screen (AID 1224840; active = well fitted cell-killing curve with a large enough effect in the repeat runs, not every such curve was filed as active; also: nearly all actives have a fitted effect of over 40% in size)
Method in brief: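 Viability counter screen, PGC/ERR cells: 17.5 h compound exposure at 37 C, CellTiter-Fluor fluorescence endpoint.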
% is scaled to controls: 0 for no effect and ±100 for the full control effect.

Luciferin 4-monooxygenase (Photinus pyralis), sequence (P08659 whole entry, looked up): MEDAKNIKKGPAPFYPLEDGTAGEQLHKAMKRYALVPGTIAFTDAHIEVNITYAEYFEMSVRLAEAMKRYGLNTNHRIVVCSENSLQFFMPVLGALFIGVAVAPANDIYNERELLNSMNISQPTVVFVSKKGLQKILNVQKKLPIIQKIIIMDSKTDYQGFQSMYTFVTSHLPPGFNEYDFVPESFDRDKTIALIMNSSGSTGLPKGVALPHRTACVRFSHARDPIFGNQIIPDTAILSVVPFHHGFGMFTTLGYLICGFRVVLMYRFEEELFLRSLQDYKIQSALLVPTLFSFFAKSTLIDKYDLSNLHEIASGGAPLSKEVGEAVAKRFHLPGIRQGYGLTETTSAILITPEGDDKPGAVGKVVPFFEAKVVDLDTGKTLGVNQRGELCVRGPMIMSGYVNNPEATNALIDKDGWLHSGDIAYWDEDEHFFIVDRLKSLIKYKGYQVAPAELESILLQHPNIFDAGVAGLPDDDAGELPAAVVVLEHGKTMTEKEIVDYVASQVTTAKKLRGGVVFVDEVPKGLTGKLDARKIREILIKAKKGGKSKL
Thyrotropin receptor (Homo sapiens), sequence (P16473 whole entry, looked up): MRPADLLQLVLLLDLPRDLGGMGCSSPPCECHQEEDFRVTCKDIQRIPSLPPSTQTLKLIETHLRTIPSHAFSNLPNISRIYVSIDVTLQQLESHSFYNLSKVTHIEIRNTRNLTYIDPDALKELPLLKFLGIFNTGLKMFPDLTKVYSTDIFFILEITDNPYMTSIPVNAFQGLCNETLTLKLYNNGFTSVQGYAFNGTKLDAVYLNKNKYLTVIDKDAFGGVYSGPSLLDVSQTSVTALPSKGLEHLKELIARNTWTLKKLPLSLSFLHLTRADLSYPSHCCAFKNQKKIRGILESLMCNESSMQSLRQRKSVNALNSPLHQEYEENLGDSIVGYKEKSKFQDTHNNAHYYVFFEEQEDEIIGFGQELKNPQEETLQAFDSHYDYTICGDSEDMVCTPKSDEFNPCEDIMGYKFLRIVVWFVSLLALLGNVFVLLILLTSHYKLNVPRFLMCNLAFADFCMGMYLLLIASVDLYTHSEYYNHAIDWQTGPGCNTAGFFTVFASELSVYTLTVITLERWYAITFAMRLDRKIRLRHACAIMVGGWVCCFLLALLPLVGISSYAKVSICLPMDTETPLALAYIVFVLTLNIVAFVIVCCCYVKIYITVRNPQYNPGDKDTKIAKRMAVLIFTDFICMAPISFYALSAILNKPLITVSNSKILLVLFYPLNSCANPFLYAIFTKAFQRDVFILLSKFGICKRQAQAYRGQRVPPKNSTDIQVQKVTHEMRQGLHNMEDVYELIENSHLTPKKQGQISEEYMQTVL
Nuclear receptor subfamily 1 group I member 3 (Homo sapiens), sequence (Q14994 whole entry, looked up): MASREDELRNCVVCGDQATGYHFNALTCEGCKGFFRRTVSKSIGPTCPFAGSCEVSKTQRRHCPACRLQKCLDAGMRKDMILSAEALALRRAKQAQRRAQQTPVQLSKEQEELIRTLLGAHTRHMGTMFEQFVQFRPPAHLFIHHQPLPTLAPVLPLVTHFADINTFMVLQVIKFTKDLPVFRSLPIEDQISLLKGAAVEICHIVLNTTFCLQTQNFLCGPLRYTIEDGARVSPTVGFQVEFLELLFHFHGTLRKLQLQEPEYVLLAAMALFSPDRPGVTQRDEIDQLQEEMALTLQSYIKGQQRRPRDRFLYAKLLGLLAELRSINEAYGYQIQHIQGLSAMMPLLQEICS

O=C(O)C(F)(F)C(F)(F)C(F)(F)C(F)(F)C(F)(F)C(F)(F)C(F)(F)F
inactive: Potency [1] | Potency [2] | Potency [3] | Potency [4] | Potency [5] | outcome [6] | Potency [7] | Potency [8] | Potency [9] | Potency [10]

CC1(C)C(C=C(Cl)Cl)C1C(=O)OC(C#N)c1cccc(Oc2ccccc2)c1 (stereo not drawn)
inactive: Potency [1] | Potency [2] | Potency [3] | Potency [4] | Potency [11] | Potency [5] | Potency [12] | Potency [13] | outcome [6] | Potency [7] | Potency [8] | Potency [9] | Potency [10]

Oc1ccc(-c2ccccc2)cc1
inactive: Potency [1] | Potency [3] | Potency [4] | Potency [15] | Potency [16] | Potency [5] | Potency [12] | Potency [13] | outcome [6] | Potency [17] | activity change, positive = activation ([18]; at 92.4 µM (top of the series)) 1.81% | Potency [8] | Potency [10]
active: Potency [2] 39.4 µM and 39.9 µM | Potency [14] 53.8 µM and 54.5 µM

CCN(CC)C(=O)SCc1ccc(Cl)cc1
active: Potency [2] 35.6 µM
inactive: Potency [1] | Potency [3] | Potency [4] | Potency [19] | Potency [15] | Potency [16] | Potency [12] | outcome [6] | Potency [7] | Potency [17] | activity change, positive = activation ([18]; at 92.4 µM (top of the series)) 4.95% and 6.33% | Potency [8] | Potency [9]

CCN(CC)C(=O)/C(Cl)=C(\C)OP(=O)(OC)OC
inactive: Potency [1] | Potency [2] | Potency [3] | Potency [4] | Potency [5] | Potency [12] | Potency [13] | outcome [6] | Potency [7] | Potency [8] | Potency [9] | Potency [10]

O=[N+]([O-])c1cccc2ccccc12
inactive: Potency [1] | Potency [2] | Potency [3] | Potency [4] | Potency [14] | Potency [19] | Potency [15] | Potency [16] | Potency [5] | Potency [12] | Potency [13] | outcome [6] | Potency [7] | Potency [17] | activity change, positive = activation ([18]; at 92.4 µM (top of the series)) -1.67% and -0.342% | Potency [8] | Potency [9]

C[C@]12CCC(=O)C(O)=C1CC[C@@H]1[C@@H]2CC[C@]2(C)C(=O)CC[C@@H]12
54.5 µM (active) and inactive: Potency [17]
inactive: Potency [1] | Potency [2] | Potency [3] | Potency [4] | Potency [11] | Potency [14] | Potency [19] | Potency [15] | Potency [16] | Potency [12] | Potency [13] | outcome [6] | Potency [7] | activity change, positive = activation ([18]; at 42.5 µM (top of the series)) -8.87% | activity change, positive = activation ([18]; at 92.4 µM (top of the series)) -37.5% | Potency [8] | Potency [10]

COP(=S)(OC)Oc1cc(Cl)c(Cl)cc1Cl
inactive: Potency [1] | Potency [2] | Potency [3] | Potency [4] | Potency [19] | Potency [5] | Potency [12] | outcome [6] | Potency [7] | Potency [8] | Potency [9]
active: Potency [14] 54.1 µM

Oc1cc(Cl)c(Cl)cc1Cl
inactive: Potency [1] | Potency [2] | Potency [3] | Potency [4] | Potency [5] | Potency [12] | outcome [6] | Potency [8] | Potency [10]
100 µM (active) and inactive: Potency [7]

Nn1cnnc1
inactive: Potency [1] | Potency [2] | Potency [3] | Potency [4] | Potency [14] | Potency [19] | Potency [5] | Potency [12] | outcome [6] | Potency [7] | Potency [8] | Potency [9]

CCCCNC(=O)n1c(NC(=O)OC)nc2ccccc21
inactive: Potency [1] | Potency [3] | Potency [4] | Potency [11] | Potency [5] | Potency [12] | Potency [13] | outcome [6] | Potency [7] | Potency [8] | Potency [10]
active: Potency [2] 63 µM | Potency [14] 54.2 µM

CCCCN(CC)c1c([N+](=O)[O-])cc(C(F)(F)F)cc1[N+](=O)[O-]
inactive: Potency [1] | Potency [2] | Potency [3] | Potency [4] | Potency [19] | Potency [15] | Potency [16] | Potency [12] | Potency [13] | outcome [6] | Potency [7] | Potency [17] | activity change, positive = activation ([18]; at 92.4 µM (top of the series)) -0.494% and 5.99% | Potency [8] | Potency [10]
active: Potency [5] 8.77 µM and 12.2 µM

CC(O)CCO (stereo not drawn)
inactive: Potency [1] | Potency [2] | Potency [3] | Potency [4] | Potency [14] | Potency [19] | Potency [5] | Potency [12] | Potency [13] | outcome [6] | Potency [7] | Potency [8] | Potency [9]

Nc1c(Cl)cc([N+](=O)[O-])cc1Cl
inactive: Potency [1] | Potency [2] | Potency [3] | Potency [4] | Potency [14] | Potency [16] | Potency [12] | outcome [6] | Potency [7] | activity change, positive = activation ([18]; at 92.4 µM (top of the series)) -38.6% and -54.4% | Potency [8] | Potency [9]
active: Potency [15] 48.9 µM and 27.3 µM | Potency [17] 30.8 µM and 24.3 µM

c1ccc(N=Nc2ccccc2)cc1
inactive: Potency [1] | Potency [3] | Potency [4] | Potency [11] | Potency [14] | Potency [19] | Potency [15] | Potency [16] | Potency [5] | Potency [12] | Potency [13] | outcome [6] | Potency [7] | Potency [17] | activity change, positive = activation ([18]; at 92.4 µM (top of the series)) 2.72% and 1.53% | Potency [8] | Potency [9] | Potency [10]
active: Potency [2] 18.2 µM and 22.4 µM
